Experiment [1] is described as follows: qHTS assay for small molecule agonists of the p53 signaling pathway (AID 651631; calls by dose curve; further: nearly all actives have a fitted effect of over 15% in size). A digest of the protocol:
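HCT-116 cells carrying a beta-lactamase reporter under p53 response elements were dosed with compound for 16 h at 37 °C. LiveBLAzer B/G FRET substrate was then added for 2 h at room temperature, and fluorescence intensity was read to detect pathway agonism.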

The nature of experiment [2]: qHTS assay for small molecules that induce genotoxicity in human embryonic kidney cells expressing luciferase-tagged ATAD5 (AID 651632). Further: nearly all actives have a fitted effect of over 15% in size. In outline:
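A rise in luciferase signal from ATAD5-tagged HEK293T cells marks genetic stress. Cells were exposed to compounds for 16 hr at 37C, 5% CO2, then luciferase was quantified after a 30 min room-temperature incubation with Amplite.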

Experiment [3] is described as follows: qHTS assay for small molecule agonists of the p53 signaling pathway - cell viability (AID 651633; calls by dose curve;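 further: p53RE-bla HCT reporter cells with a stable beta-lactamase p53 reporter; series mostly up to about 83 µM; nearly all actives have a fitted effect of over 30% in size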). A digest of the protocol:
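p53RE-bla cells, seeded at 4,000 per well and rested 5 h at 37 C/5% CO2, received compounds in DMSO for 16 h at 37 C. CellTiter-Glo was then added, and luminescence was read after 30 min at room temperature to gauge cytotoxicity.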

A short description of experiment [4]: qHTS assay for small molecule disruptors of the mitochondrial membrane potential - cell viability (AID 720634; calls by dose curve;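 further: human HepG2 liver cancer cells; series mostly up to about 83 µM; nearly all actives have a fitted effect of over 20% in size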). A digest of the protocol:
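Cytotoxicity was quantified from ATP content by CellTiter-Glo luminescence in the same wells as the MMP dye read-out. HepG2 (2,000 cells/well) were plated overnight and exposed to compounds for 1 hr at 37 C.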

Experiment [5] is described as follows: qHTS assay to test for compound auto fluorescence at 535 nm (green) in HepG2 cells (AID 720675).
A short description of experiment [6]: qHTS assay to test for compound auto fluorescence at 460 nm (blue) in HEK293 cells (AID 720678). In outline:
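Cells were seeded and left to adhere for 4-5 hr at 37C. Compounds were then pin-transferred. After an overnight incubation at 37C under 5% CO2, intrinsic fluorescence at 405/460 nm was measured and referenced to triamterene.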

The nature of experiment [7]: qHTS assay to test for compound auto fluorescence at 590 nm (red) in HEK293 cells (AID 720679). A digest of the protocol: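 Each well held 2,000 HEK293 cells in medium containing 10% dialyzed FBS. Following 4-5 hr attachment at 37C, 23 nL test compound or DMSO was added; plates sat overnight, and red fluorescence (540/590nm) was recorded.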
A short description of experiment [8]: qHTS assay for small molecules that induce genotoxicity in human embryonic kidney cells expressing luciferase-tagged ATAD5 - cell viability (AID 651634; calls by dose curve; further: nearly all actives have a fitted effect of over 25% in size; further: potency means the concentration at half of the fitted maximal effect). A digest of the protocol: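 Cytotoxicity counter-readout: after 15.5 hr compound treatment at 37C, live-cell protease activity in ATAD5-luciferase HEK293T cells measured by CellTiter-Fluor fluorescence, 30 min development at 37C.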

Experiment [9] can be described thus: qHTS assay for small molecule disruptors of the mitochondrial membrane potential (AID 720635). Further: potency means the concentration at half of the fitted maximal effect. In outline: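 HepG2 cells (2,000/well) attached overnight at 37C, then took compound for 1 hr at 37C, 5% CO2. Mito-MPS dye was added for 30 min; fluorescence was read at 490/535 nm (monomers) and 540/590 nm (aggregates).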
Experiment [10] in a line: qHTS assay to test for compound auto fluorescence at 590 nm (red) in HepG2 cells (AID 720674). A digest of the protocol:
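Compound auto-fluorescence is scored relative to Rose Bengal sodium, measured at 540/590 nm in live HepG2 cultures after 1 hr compound contact (37 C, 5% CO2).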

SMILES strings stand for the structures. Where “and” joins values, the source holds several entries; their conditions need not be identical. Identical values can stand only once. Records with an inconclusive call do not appear. Calls of active or inactive are those of the source. Unless noted, the call rests on the fitted dose curve; in most records, active means well fitted curve in the direction sought with a large enough effect in the repeat runs; inconclusive means weak or mixed curves; inactive means no such curve, though single readings can be large; an effect the other way counts as inactive or inconclusive.

For `COc1cc(OC)c(C(=O)CCCN2CCCC2)c(OC)c1`, the outcome in [1], in [2], in experiment [3], in experiment [5], in [6] and in experiment [7] was inactive. Besides, the Potency result in experiment [4] is “inactive”.
For `C=C(C)CNCC`, the molecule was called inactive in experiment [1], in experiment [2], in [3], in experiment [5] and in experiment [6].
With `CC(C)c1cccc(C(C)C)c1`, the molecule was classed as inactive in [2], in [5] and in experiment [6]. The Potency result in experiment [4] is “inactive”.
With `CC(C)OP(=O)(CP(=O)(OC(C)C)OC(C)C)OC(C)C`, the outcome in experiment [1], in experiment [2], in [3], in [5] and in experiment [6] was inactive. Moreover, in experiment [4], the Potency result is “inactive”.
As for `CC(C)(Oc1ccc(CCNC(=O)c2ccc(Cl)cc2)cc1)C(=O)O`, the result in experiment [2], in [3], in experiment [5] and in experiment [6] was inactive. In addition, the Potency result in experiment [8], in [4] and in experiment [9] was “inactive” throughout.
In the case of `CC(=O)OC1CC(C)OC(C)O1` (centres undefined), the result in experiment [2], in experiment [5], in experiment [6] and in [7] was inactive. For the same molecule, the Potency entry in experiment [4] and in experiment [9] was “inactive” each time.
For `O=[N+]([O-])c1ccc2nc[nH]c2c1`, the result in experiment [2], in experiment [10], in experiment [5], in experiment [6] and in [7] was inactive. The Potency result in experiment [8] and in experiment [4] was “inactive” each time. In addition, the Potency in experiment [9] was 27.3 µM (active).
Take `CC(=O)OCc1ccco1`: the molecule was classed as inactive in [2], in [10], in experiment [5] and in experiment [6]. Besides, the Potency entry in [8], in [4] and in experiment [9] was “inactive” each time.
For `Nc1ccc(Cl)c(N)c1`, the call in experiment [2], in [3], in experiment [5], in experiment [6] and in experiment [7] was inactive. For the same molecule, the Potency entry in experiment [8] and in experiment [4] was “inactive” throughout. For the same molecule, the Potency in experiment [9] is 68.8 µM (active).
On to `C[C@]12CC[C@@H]3c4ccc(O)cc4CC[C@H]3[C@@H]1C[C@@H](O)[C@@H]2O`, for which the molecule was called inactive in experiment [1], in experiment [3], in [10], in experiment [5], in [6] and in [7]. Further, the Potency result in experiment [4] and in [9] was “inactive” in each case.
Take `CC(C)CC(C)O` (centres undefined): the outcome in experiment [2], in [10], in experiment [5] and in experiment [6] was inactive. Besides, the Potency entry in experiment [4] and in [9] was “inactive” throughout.
In the case of `OC1C(O)C(O)C(O)C(O)C1O` (centres undefined), the molecule was classed as inactive in experiment [2], in experiment [3], in experiment [5], in experiment [6] and in experiment [7]. Moreover, the Potency entry in experiment [8] and in [4] was “inactive” each time.
For the molecule `N[C@H](Cc1c[nH]c2ccccc12)C(=O)O`, the result in [3], in experiment [10], in experiment [5] and in experiment [6] was inactive. For the same molecule, the Potency result in experiment [8], in experiment [4] and in experiment [9] was “inactive” each time.
`OCc1ccccc1`: the molecule was called inactive in experiment [2], in experiment [3], in experiment [10], in experiment [5], in experiment [6] and in experiment [7]. The Potency result in experiment [8], in experiment [4] and in [9] was “inactive” throughout.
As for `CCCCC(C=O)CC` (centres undefined), the call in [2], in experiment [3], in experiment [10], in [5], in experiment [6] and in experiment [7] was inactive. In addition, the Potency result in experiment [4] and in experiment [9] was “inactive” in each case.
In the case of `CC(C)(C)c1cc(Cc2cc(C(C)(C)C)c(O)c(C(C)(C)C)c2)cc(C(C)(C)C)c1O`, the call in experiment [2], in [3], in experiment [5], in [6] and in experiment [7] was inactive. Besides, the Potency entry in experiment [8], in experiment [4] and in experiment [9] was “inactive” throughout.
For the molecule `CCCCCCCO`, the outcome in experiment [2], in experiment [3], in [10], in [5] and in experiment [6] was inactive. In addition, the Potency result in experiment [8], in [4] and in experiment [9] was “inactive” each time.
On to `CCCCCCCCCCCCCCCCO`, for which the call in experiment [2], in [3], in experiment [10], in experiment [5] and in [6] was inactive. The Potency result in experiment [8], in experiment [4] and in [9] was “inactive” throughout.
`NCCNCCN`: the call in experiment [1], in experiment [2], in [3], in experiment [10], in [5] and in [6] was inactive.
Take `COc1ccc(N)c(C)c1`: the result in [2], in experiment [3], in experiment [5], in experiment [6] and in [7] was inactive. The Potency entry in experiment [4] and in [9] was “inactive” each time.
Consider `CCCCOC(=O)c1ccc(N)cc1`, for which the result in [1], in experiment [3], in experiment [10], in experiment [5] and in experiment [6] was inactive. Also, the Potency entry in experiment [8], in experiment [4] and in [9] was “inactive” throughout.
Regarding `O=C1c2ccccc2CCc2ccccc21`, the molecule was classed as inactive in experiment [2], in experiment [3], in experiment [5], in experiment [6] and in experiment [7]. In [4], the Potency entry was “inactive”. The Potency in [9] was 31.3 µM (active).
`N#Cc1ccccc1`: the call in [1], in experiment [3], in experiment [10], in experiment [5], in experiment [6] and in experiment [7] was inactive. Besides, the Potency result in experiment [8], in experiment [4] and in [9] was “inactive” throughout.
Regarding `O=S(=O)(O)c1ccc(N=Nc2c(O)ccc3cc(S(=O)(=O)O)ccc23)cc1`, the molecule was called inactive in [2], in experiment [3], in experiment [10], in experiment [5] and in experiment [6]. Besides, the Potency in experiment [8] is 30.8 µM (active) and 30.6 µM (active). Further, the Potency entry in [4] was “inactive”.
`C=C(C)[C@H]1CC=C(C)C(=O)C1`: the outcome in experiment [2], in experiment [3], in experiment [5], in experiment [6] and in experiment [7] was inactive. The Potency result in experiment [8] and in experiment [4] was “inactive” throughout.
Regarding `COc1ccc(CCC(C)=O)cc1`, the outcome in experiment [2], in experiment [3], in [10], in [5] and in [6] was inactive. Also, the Potency entry in experiment [4] was “inactive”.
Take `O=C(O)c1cc2ccccc2cc1O`: the result in experiment [2], in experiment [3], in experiment [10], in experiment [5] and in experiment [6] was inactive. Besides, the Potency entry in experiment [4] is “inactive”. The Potency in experiment [9] is 54.1 µM (active) and 54.5 µM (active).
As to `C=CCc1ccc(OC)c(OC)c1`, the molecule was classed as inactive in experiment [1], in [2], in experiment [3], in [10], in experiment [5] and in experiment [6]. Moreover, the outcome in [7] was inactive. The Potency entry in experiment [4] is “inactive”.
With `C[C@]12CCC(=O)C=C1CC[C@@H]1[C@@H]2[C@@H](O)C[C@@]2(C)[C@H]1CC[C@]2(O)C(=O)CO`, the call in [2], in experiment [10], in experiment [5], in experiment [6] and in [7] was inactive. Moreover, the Potency result in experiment [8] is “inactive”.
Regarding `CCO[Si](CCC#N)(OCC)OCC`, the outcome in experiment [2], in experiment [3], in experiment [5], in [6] and in experiment [7] was inactive. In addition, the Potency entry in [8], in experiment [4] and in experiment [9] was “inactive” in each case.
Regarding `Nc1nc(N)nc(-c2ccccc2)n1`, the call in experiment [2], in experiment [3], in experiment [10], in [5], in [6] and in [7] was inactive. Moreover, the Potency entry in experiment [8], in [4] and in [9] was “inactive” in each case.
With `O=c1[nH]cnc2[nH]ncc12`, the molecule was classed as inactive in experiment [2], in [3], in experiment [5] and in [6]. The Potency entry in experiment [8], in [4] and in experiment [9] was “inactive” in each case.

These data come from PubChem BioAssay (Tox21).
